The results in this text go back to PubChem BioAssay (Tox21).

Several values for one entry are separate records, joined by “and”; a condition that tells them apart may be missing. Equal entries are not always repeated. Inconclusive results are not listed. Where a structure was tested more than once in an assay, its records may differ in their call. Activity calls are given as the source filed them. Calls follow the shape of the dose curve; as a rule, active = well fitted curve in the direction sought with a large enough effect in the repeat runs; inconclusive = weak or mixed curves; inactive = no such curve, though single readings can be large; an effect the other way counts as inactive or inconclusive.

Assay [1] in a line: qHTS RealTime-Glo MT Cell Viability Assay in HEK293 cells - 40 hour (AID 1224874). Also: nearly all actives have a fitted effect of over 50% in size. Also: potency is read from the fitted curve at half-maximal effect. As to conditions: RealTime-Glo luminescence; max response: stronger effect = lower value. Summed up:
(§1)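 qHTS format; HEK293 cells with NanoLuc/prosubstrate reagent, 37 C/5% CO2 for 5 h pre-dosing; compounds 23 nL in DMSO; luminescence at each time point reflects viable cells.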

Assay [2] in a line: A CellTox Green Cytotoxicity Assay to monitor cytotoxicity in HEK293 cells - 24 hour (AID 1224875). Also: series mostly up to about 77 µM; nearly all actives have a fitted effect of over 45% in size. Summed up:
(§2)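 Each value comes from one timepoint of a single continuous run in which HEK293 cells with CellTox Green were exposed to compound for up to 40 h at 37 C, dye fluorescence rising with cell death.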

A short description of assay [3]: A CellTox Green Cytotoxicity Assay to monitor cytotoxicity in HepG2 cells - 16 hour (AID 1224876). Also: nearly all actives have a fitted effect of over 45% in size. In outline:
(§3)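 Continuous culture of HepG2 cells with a membrane-impermeant DNA dye; rising fluorescence marks dead cells. Compound exposure lasted up to 40 h at 37 C, with reads every 8 h from 0 h.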

A short description of assay [4]: qHTS RealTime-Glo MT Cell Viability Assay in HepG2 cells - 32 hour (AID 1224877). Also: nearly all actives have a fitted effect of over 55% in size. In outline: (§4)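 qHTS, HepG2, 600 cells/well, RealTime-Glo (NanoLuc + prosubstrate) added with cells; 5 h preincubation; DMSO compound addition; 37 C; luminescence at 0/8/16/24/32/40 h.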
Assay [5] can be described thus: A CellTox Green Cytotoxicity Assay to monitor cytotoxicity in HepG2 cells - 24 hour (AID 1224878). Also: nearly all actives have a fitted effect of over 45% in size. In outline:
as §3

The nature of assay [6]: A CellTox Green Cytotoxicity Assay to monitor cytotoxicity in HepG2 cells - 40 hour (AID 1224879). Also: nearly all actives have a fitted effect of over 40% in size. Also: potency is read from the fitted curve at half-maximal effect. In outline: as §3
Assay [7] is described as follows: qHTS RealTime-Glo MT Cell Viability Assay in HEK293 cells - 0 hour (AID 1224880). Also: top concentration of the series differs between compounds; nearly all actives have a fitted effect of over 45% in size. In outline:
as §1

The nature of assay [8]: A CellTox Green Cytotoxicity Assay to monitor cytotoxicity in HEK293 cells - 32 hour (AID 1224881). Also: nearly all actives have a fitted effect of over 40% in size. Also: potency is read from the fitted curve at half-maximal effect. Summed up: as §2
Assay [9] can be described thus: A CellTox Green Cytotoxicity Assay to monitor cytotoxicity in HepG2 cells - 0 hour (AID 1224882). Also: nearly all actives have a fitted effect of over 35% in size. Summed up:
as §3

Assay [10] can be described thus: A CellTox Green Cytotoxicity Assay to monitor cytotoxicity in HepG2 cells - 32 hour (AID 1224883). Also: nearly all actives have a fitted effect of over 50% in size. Summed up: as §3
Assay [11] can be described thus: A CellTox Green Cytotoxicity Assay to monitor cytotoxicity in HEK293 cells - 8 hour (AID 1224884). Also: nearly all actives have a fitted effect of over 35% in size. Also: potency is read from the fitted curve at half-maximal effect. In outline:
as §2

A short description of assay [12]: qHTS RealTime-Glo MT Cell Viability Assay in HepG2 cells - 16 hour (AID 1224885). Also: nearly all actives have a fitted effect of over 50% in size. Summed up: as §4
A short description of assay [13]: qHTS RealTime-Glo MT Cell Viability Assay in HEK293 cells - 24 hour (AID 1224886). Also: nearly all actives have a fitted effect of over 50% in size. Also: potency is read from the fitted curve at half-maximal effect. Summed up:
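Assay medium contained NanoLuc luciferase plus cell-permeant prosubstrate, added with HEK293 cells at 600 cells/well. After 5 h at 37 C/5% CO2 compounds were added; plates stayed at 37 C for 40 h with serial luminescence reads.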

The nature of assay [14]: qHTS RealTime-Glo MT Cell Viability Assay in HEK293 cells - 8 hour (AID 1224887). Summed up: as §1
Assay [15] can be described thus: A CellTox Green Cytotoxicity Assay to monitor cytotoxicity in HEK293 cells - 16 hour (AID 1224888). Also: nearly all actives have a fitted effect of over 35% in size. Summed up:
as §2

A short description of assay [16]: qHTS RealTime-Glo MT Cell Viability Assay in HepG2 cells - 0 hour (AID 1224889). Also: nearly all actives have a fitted effect of over 50% in size. In outline:
as §4

Assay [17] is described as follows: qHTS assay to identify small molecule antagonists of the estrogen receptor alpha (ER-alpha) signaling pathway using the BG1 cell line in the presence of 0.1 nM 17-beta-estradiol - cell viability counter screen (AID 1259241). Also: nearly all actives have a fitted effect of over 40% in size. In outline: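 Measures cytotoxicity alongside the ER-alpha antagonist readout: VM7Luc4E2 cells, charcoal-stripped serum, 0.1 nM 17beta-estradiol final, 22 hr compound incubation at 37C, CellTiter-Fluor fluorescence.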

A short description of assay [18]: qHTS assay to identify small molecule antagonists of the androgen receptor (AR) signaling pathway using the MDA cell line in the presence of 0.5 nM R1881 - cell viability counter screen (AID 1259242). Also: nearly all actives have a fitted effect of over 45% in size. In outline:
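Fluorescence from CellTiter-Fluor, which reports protease activity of live cells, was read 30 min after reagent addition to MDA-kb2 cells that had been incubated 16 hr with compound and 0.5 nM R1881.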

The nature of assay [19]: A CellTox Green Cytotoxicity Assay to monitor cytotoxicity in HepG2 cells - 8 hour (AID 1224890). Also: nearly all actives have a fitted effect of over 45% in size. Also: potency is read from the fitted curve at half-maximal effect. Summed up:
as §3

Assay [20] concerns the target Androgen receptor (Homo sapiens) (UniProt P10275). Put plainly: qHTS assay to identify small molecule antagonists of the androgen receptor (AR) signaling pathway using the MDA cell line in the presence of 0.5 nM R1881 (AID 1259243). Also: nearly all actives have a fitted effect of over 50% in size. Also: potency is read from the fitted curve at half-maximal effect. In outline:
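Inhibition of R1881 (0.5 nM final) induced reporter signal was measured in human MDA-kb2 cells; note the MMTV promoter also responds to GR. Exposure lasted 16 hr at 37C.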
% is scaled to controls: 0 for no effect and ±100 for the full control effect.

Sequence of Androgen receptor (Homo sapiens) (P10275 whole entry, looked up): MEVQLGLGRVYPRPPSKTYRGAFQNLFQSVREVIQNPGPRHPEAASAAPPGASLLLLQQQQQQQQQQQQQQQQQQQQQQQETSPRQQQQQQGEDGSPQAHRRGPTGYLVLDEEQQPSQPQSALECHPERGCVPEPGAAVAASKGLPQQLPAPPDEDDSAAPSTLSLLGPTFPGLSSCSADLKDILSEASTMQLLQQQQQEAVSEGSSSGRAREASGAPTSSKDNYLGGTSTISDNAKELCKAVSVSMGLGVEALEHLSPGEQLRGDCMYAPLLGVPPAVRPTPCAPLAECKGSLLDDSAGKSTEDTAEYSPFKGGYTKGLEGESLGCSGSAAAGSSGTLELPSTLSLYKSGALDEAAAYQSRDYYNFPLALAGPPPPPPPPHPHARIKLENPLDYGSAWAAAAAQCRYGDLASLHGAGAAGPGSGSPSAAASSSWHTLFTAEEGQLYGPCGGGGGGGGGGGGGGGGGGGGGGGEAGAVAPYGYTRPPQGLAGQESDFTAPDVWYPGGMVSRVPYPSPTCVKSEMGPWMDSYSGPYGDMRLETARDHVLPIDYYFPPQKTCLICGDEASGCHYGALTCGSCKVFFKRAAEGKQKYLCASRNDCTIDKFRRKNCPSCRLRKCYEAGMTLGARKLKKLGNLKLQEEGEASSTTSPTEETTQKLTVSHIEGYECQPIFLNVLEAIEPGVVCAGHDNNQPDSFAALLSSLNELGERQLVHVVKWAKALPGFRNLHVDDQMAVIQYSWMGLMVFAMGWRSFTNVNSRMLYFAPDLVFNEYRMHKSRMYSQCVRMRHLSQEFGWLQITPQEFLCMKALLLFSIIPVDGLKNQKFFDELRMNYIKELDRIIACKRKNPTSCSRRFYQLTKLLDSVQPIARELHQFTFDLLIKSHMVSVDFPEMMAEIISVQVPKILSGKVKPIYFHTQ

For the compound `C=CC(N)=O`, the max response in assay [1] was 0.5% (inactive) and -10.4% (inactive). The Potency entry in assay [2], in [3], in assay [5], in assay [6], in [8] and in assay [9] was “inactive” each time. Further, the Potency result in [10], in assay [11], in [13], in assay [15] and in [17] was “inactive” in each case. Further, the compound was classed as inactive in assay [4], in assay [7], in [12], in assay [14], in [16] and in assay [18].
Consider `CC(C)NC(=O)N1CC(=O)N(c2cc(Cl)cc(Cl)c2)C1=O`, for which the Potency entry in [2], in assay [3], in assay [5], in assay [6], in [8] and in [9] was “inactive” each time. For the same compound, the Potency result in assay [10], in [11], in assay [13], in assay [15], in [19] and in assay [17] was “inactive” each time. Besides, the compound was called inactive in assay [4], in [7], in [12], in assay [14], in assay [16] and in assay [18].
For `Cc1ccc(N)cc1Cl`, the max response in [1] is -5.66% (inactive) and 1.08% (inactive). For the same compound, the Potency result in [2], in assay [3], in [5], in [6], in [8] and in [9] was “inactive” throughout. Moreover, the Potency result in assay [10], in assay [11], in [13], in assay [15] and in assay [17] was “inactive” each time. For the same compound, the compound was called inactive in assay [4], in assay [7], in [12], in assay [14], in assay [16] and in assay [18].
For `ClCc1cccnc1`, the max response in assay [1] was 2.33% (inactive) and -1.14% (inactive). Besides, the Potency entry in [2], in assay [3], in [5], in assay [6], in assay [8] and in assay [9] was “inactive” in each case. Also, the Potency entry in [10], in [11], in assay [13], in assay [15] and in assay [17] was “inactive” throughout. In addition, the compound was called inactive in assay [4], in assay [7], in assay [12], in assay [14], in [16] and in [18].
For the compound `COC(=O)NC(=S)Nc1ccccc1NC(=S)NC(=O)OC`, the Potency result in [2], in assay [3], in assay [5], in [6], in assay [8] and in [9] was “inactive” in each case. The Potency entry in assay [10], in assay [11], in [13], in assay [15] and in [17] was “inactive” each time. Also, the compound was called inactive in assay [4], in assay [7], in [12], in [14], in assay [16] and in assay [18].
For the compound `CCc1cccc(C)c1N(C(=O)CCl)C(C)COC` (stereo not drawn), the max response in [1] is -0.256% (inactive) and -7.36% (inactive). For the same compound, the Potency entry in assay [2], in [3], in assay [5], in assay [6], in assay [8] and in assay [9] was “inactive” in each case. Besides, the Potency entry in assay [10], in assay [11], in assay [13], in [15] and in assay [17] was “inactive” in each case. Besides, the call in assay [4], in assay [7], in assay [12], in assay [14], in assay [16] and in assay [18] was inactive.
In the case of `c1ccc2c(c1)oc1ccccc12`, the max response in assay [1] is -5.88% (inactive) and -12.6% (inactive). The Potency result in assay [2], in [3], in [5], in assay [8], in assay [9] and in assay [11] was “inactive” in each case. Moreover, the Potency entry in assay [13], in assay [15] and in assay [17] was “inactive” each time. The compound was called inactive in assay [4], in [7], in [12], in assay [14], in assay [16] and in assay [18].
Consider `CCCC1COC(Cn2cncn2)(c2ccc(Cl)cc2Cl)O1` (stereo not drawn), for which the Potency was 25 µM (active) and 21.9 µM (active) in assay [1]; 49.9 µM (active) and inactive in assay [8]; 25 µM (active) and 24.5 µM (active) in [13]; 31.2 µM (active) and 30.6 µM (active) in assay [20]. Also, the Potency result in assay [3], in assay [5], in assay [9], in assay [11], in assay [15] and in assay [19] was “inactive” in each case. Also, in [17], the Potency result is “inactive”. The outcome in assay [4], in assay [7], in assay [12], in assay [16] and in assay [18] was inactive.
Turning to `CC(C)(C)OOC(=O)c1ccccc1`, the max response in assay [1] was -10.9% (inactive) and 1.81% (inactive). In addition, the Potency entry in [2], in assay [3], in assay [5], in [6], in assay [8] and in assay [9] was “inactive” throughout. For the same compound, the Potency entry in assay [10], in assay [11], in assay [13], in [15] and in assay [17] was “inactive” in each case. The compound was classed as inactive in assay [4], in assay [7], in assay [12], in assay [16] and in [18].
Consider `c1ccc(-c2ccccc2)cc1`, for which the max response in assay [1] is -0.911% (inactive) and -11.7% (inactive). Besides, the Potency entry in assay [2], in assay [3], in [5], in assay [8], in [9] and in assay [10] was “inactive” in each case. Moreover, the Potency result in assay [11], in [13], in assay [15], in assay [17] and in assay [20] was “inactive” each time. Further, the result in assay [4], in assay [7], in assay [12], in assay [14], in assay [16] and in assay [18] was inactive. In addition, the Potency in assay [6] was 49.4 µM (active) and inactive.
For the compound `O=c1[nH]c(=O)[nH]c(=O)[nH]1`, the max response in assay [1] was 1.39% (inactive) and 0.958% (inactive). Also, the Potency result in assay [2], in assay [3], in assay [5], in [6], in assay [8] and in assay [9] was “inactive” in each case. Besides, the Potency entry in assay [10], in assay [11], in assay [13], in assay [15], in [17] and in assay [20] was “inactive” in each case. Further, the result in assay [4], in [7], in assay [12], in [14], in [16] and in assay [18] was inactive.
As for `O=[N+]([O-])c1ccc(Oc2ccc(Cl)cc2Cl)cc1`, the Potency result in assay [2], in assay [3], in assay [5], in [6], in assay [8] and in [9] was “inactive” each time. The Potency entry in assay [10], in [11], in assay [15] and in assay [17] was “inactive” each time. Moreover, the call in [4], in assay [7], in assay [12], in [16] and in assay [18] was inactive.
For `O=NN1CCCC1`, the max response in assay [1] is -15.8% (inactive) and -5.95% (inactive). Besides, the Potency result in assay [2], in [8], in [9], in assay [13], in [15] and in assay [17] was “inactive” in each case. For the same compound, the compound was called inactive in assay [4], in [7], in [12], in assay [14], in assay [16] and in assay [18]. In addition, the Potency in assay [6] is 57.5 µM (active) and inactive; in assay [11], “inactive and 21.9 µM (active)”; in assay [19], “inactive and 38.9 µM (active)”.
In the case of `COP(N)(=O)SC` (stereo not drawn), the max response in assay [1] was -1.86% (inactive) and 15.3% (inactive). For the same compound, the Potency entry in assay [2], in assay [3], in assay [5], in assay [6], in assay [8] and in assay [9] was “inactive” throughout. The Potency result in [10], in [11], in assay [13], in [15] and in assay [17] was “inactive” in each case. The outcome in assay [4], in [7], in assay [12], in assay [14], in [16] and in assay [18] was inactive.
